Laboratory results reported in PubChem BioAssay AID602379 (National Center for Advancing Translational Sciences (NCATS), 2012).
Active and inactive are the calls of the source. Calls come from the whole dose curve; as a rule, active = well fitted curve in the direction sought with a large enough effect; inactive = no such curve, though single readings can be large or run the other way.

Biological target: Pyruvate kinase PKLR (Homo sapiens) (UniProt P30613)
Assay: qHTS for Activators of Human Muscle Isoform Pyruvate Kinase: Extended Characterization against Liver Pyruvate Kinase
Details: purified hPK-L, ATP via Kinase-Glo luminescence, 1 h; series mostly up to 57.3 µM
Procedure: Human pyruvate kinase liver (hPK-L) enzyme was supplied as a highly purified (>95% pure) preparation from Harvard Medical School and assayed for its ability to generate ATP from ADP using phosphoenolpyruvate (PEP) as a substrate. ATP generation was detected in a coupled reaction by luciferase-mediated luminescence, an ATP-dependent process. Pyruvate kinase substrates, PEP and ADP, were present in the assay at Km and approximately 10-fold below Km respectively. The enzyme was assayed at an intermediate level of activity to screen for both inhibitors and activators. NIH Chemical Genomics Center [NCGC] NIH Molecular Libraries Probe Centers Network [MLPCN] MLPCN Grant: MH085679 Assay Submitter (PI): Matthew G. Vander Heiden, Harvard Medical School
Three uL of substrate mix (at r.t.) in assay buffer (50 mM Imidazole pH7.2, 50 mM KCl, 7 mM MgCl2, 0.01% Tween 20, 0.05% BSA) was dispensed into white solid bottom 1,536 well microtiter plates so that the final concentrations of substrates in the assay were 0.1 mM ADP and 0.5 mM PEP. 23 nL of compound were delivered by a pin tool and 1 uL of enzyme mix (final concentration of 0.1 nM) in assay buffer (4 degree Celsius) was added. Plates were incubated at room temperature for 1 hour. Two uL of detection mix (Kinase-Glo, Promega; at 4 degree Celsius protected from light) was added and luminescence read by a ViewLux (Perkin Elmer) at 1 second exposure/plate. Data were normalized to the uninhibited (row 31). Additionally, a no enzyme and 5-fold enzyme control was dispensed in row 32, split equally between the two conditions.

Sequence of Pyruvate kinase PKLR (Homo sapiens) (P30613 whole entry, looked up, canonical isoform): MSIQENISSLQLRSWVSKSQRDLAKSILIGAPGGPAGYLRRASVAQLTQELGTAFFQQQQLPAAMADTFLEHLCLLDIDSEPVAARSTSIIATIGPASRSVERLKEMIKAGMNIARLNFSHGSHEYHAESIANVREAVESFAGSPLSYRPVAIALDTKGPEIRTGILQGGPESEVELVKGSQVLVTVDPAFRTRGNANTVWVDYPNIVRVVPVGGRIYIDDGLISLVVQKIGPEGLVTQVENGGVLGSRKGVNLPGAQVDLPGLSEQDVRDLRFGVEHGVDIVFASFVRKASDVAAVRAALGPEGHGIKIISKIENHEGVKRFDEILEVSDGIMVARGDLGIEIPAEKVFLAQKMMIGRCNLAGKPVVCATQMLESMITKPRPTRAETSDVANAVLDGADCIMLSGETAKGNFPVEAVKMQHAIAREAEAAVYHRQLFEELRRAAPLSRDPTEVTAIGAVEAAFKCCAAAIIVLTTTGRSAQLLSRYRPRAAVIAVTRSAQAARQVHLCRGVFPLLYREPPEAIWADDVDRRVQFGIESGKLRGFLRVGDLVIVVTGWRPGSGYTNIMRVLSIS

outcome, inactive:
Cc1cc2c(s1)c1cnn(Cc3cc(F)c(F)cc3F)c(=O)c1n2C
Cc1cc2c(s1)c1cnn(Cc3cc(F)ccc3F)c(=O)c1n2C
COc1cccc(Cn2ncc3c4sc(S(C)=O)cc4n(C)c3c2=O)c1 (stereo not given)
Cc1cc2c(s1)c1cnn(Cc3ccc(F)cc3F)c(=O)c1n2C
Cc1cc2c(s1)c1cnn(Cc3c(Cl)ccc(C)c3F)c(=O)c1n2C
